This is part of a sample that, as a whole, favours compounds with a hit. Of some 83,000 tested, about 20% had one in any assay.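 Testing used 96-well plates and a 48-hour single-concentration exposure. Example: -40 means 40% of the starting cells died.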 Active and inactive are the calls of the source. The calls were made as follows: active = growth percent below 10; inactive = the rest.
Tests used:
Assay in all cases: NCI-60 one-dose screen, 48 h (100 = growth as untreated, 0 = no growth, -100 = all killed)
Details in all cases: 10 µM unless noted
[1] = tested on: SK-MEL-2 melanoma
[2] = tested on: SN12C renal
[3] = tested on: UO-31 renal
[4] = tested on: TK-10 renal
[5] = tested on: ACHN renal
[6] = tested on: CAKI-1 renal
[7] = tested on: A498 renal
[8] = tested on: HL-60(TB) leukemia
[9] = tested on: CCRF-CEM leukemia
[10] = tested on: MOLT-4 leukemia
[11] = tested on: RPMI-8226 leukemia
[12] = tested on: OVCAR-8 ovarian
[13] = tested on: OVCAR-5 ovarian
[14] = tested on: OVCAR-4 ovarian
[15] = tested on: SK-OV-3 ovarian
[16] = tested on: OVCAR-3 ovarian
[17] = tested on: HS 578T breast
[18] = tested on: SR leukemia
[19] = tested on: IGROV1 ovarian

Measured: growth

CC[C@@H](C)C(=O)O[C@H]1[C@H](O)[C@H]2[C@@H](CN3C[C@@H](C)CC[C@H]3[C@@]2(C)O)[C@@H]2C[C@]34O[C@]5(O)[C@@H](OC(=O)[C@@](C)(O)CC)CC[C@@]3(C)[C@@H]5[C@@H](OC(C)=O)[C@@H](OC(C)=O)[C@H]4[C@@]21O
inactive: [1] 103% | [2] 97.1% | [3] 82.1% | [4] 106% | [5] 101% | [6] 100% | [7] 102% | [8] 92.4% | [9] 99.9% | [10] 87.3% | [11] 94.1% | [12] 94.2% | [13] 103% | [14] 95.1% | [15] 93.9% | [16] 106% | [17] 97.3%

COc1ccc2c(c1)c(-c1nc(-c3cn(C)c4ncccc34)cs1)cn2CCCCN1CCOCC1
inactive: [1] 64.4% | [2] 68% | [3] 34% | [4] 69.9% | [5] 32% | [6] 41.4% | [7] 58.1% | [8] 24.7% | [12] 48.5% | [13] 56.9% | [14] 60.2% | [15] 79.7% | [16] 50.8%
active: [9] 2.06% | [18] -5.63% | [11] -18.1%

C=C[Se]CC(=O)/C=C/c1ccccc1
inactive: [1] 99.9% | [2] 73.6% | [3] 39.4% | [4] 103% | [5] 95.5% | [6] 106% | [7] 65.3% | [8] 42.2% | [9] 47.4% | [18] 58.7% | [11] 93.2% | [12] 59.5% | [13] 89.9% | [14] 95.3% | [15] 53% | [19] 104% | [16] 89.1%

CO/N=C1\CC[C@]2(C)[C@H]3CC[C@]4(C)C(=O)CC[C@H]4[C@@H]3C[C@@H]3SC(N)=N[C@@]32C1
inactive: [1] 96.5% | [2] 107% | [3] 77.9% | [4] 116% | [5] 100% | [6] 74.3% | [7] 98.9% | [8] 91.9% | [9] 98.7% | [10] 86.1% | [18] 71.8% | [11] 93.2% | [12] 105% | [13] 105% | [15] 122% | [19] 101% | [16] 85.5% | [17] 102%

C[N+]1(C)CCCC1c1cccnc1 (stereo not given)
inactive: [1] 112% | [2] 99.8% | [3] 99.7% | [4] 111% | [5] 114% | [6] 98.2% | [8] 117% | [9] 97.6% | [10] 102% | [18] 97.8% | [11] 99.4% | [12] 104% | [13] 109% | [14] 107% | [15] 108% | [19] 115% | [16] 108% | [17] 89.2%

O=NN1CCCCC1
inactive: [1] 105% | [2] 98.7% | [3] 98.8% | [4] 110% | [5] 101% | [6] 107% | [7] 88.1% | [8] 110% | [9] 104% | [10] 115% | [18] 106% | [11] 114% | [12] 111% | [13] 104% | [15] 107% | [19] 116% | [16] 112% | [17] 97.3%

O=[N+]([O-])c1c(Cl)cc(Cl)c([N+](=O)[O-])c1Cl
inactive: [1] 112% | [2] 108% | [3] 151% | [4] 112% | [5] 103% | [7] 111% | [9] 53.5% | [10] 80.8% | [18] 69% | [11] 90.2% | [12] 94.7% | [13] 115% | [14] 112% | [15] 111% | [16] 78.3% | [17] 109%

From PubChem BioAssay (NCI)
